Measurements from PubChem BioAssay (NCI).
This is part of a sample that, as a whole, favours compounds with a hit. Of some 83,000 tested, about 20% had one in any assay.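 96-well plates, one dose, 48 hours. Percent growth reported; active if below 10.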 The source made the active and inactive calls.

How the values were obtained:
Test in all cases: NCI-60 one-dose screen, 48 h (100 = growth as untreated, 0 = no growth, -100 = all killed)
Conditions in all cases: 10 µM unless noted
[1] = test system: HCT-15 colon
[2] = test system: HT29 colon
[3] = test system: SNB-75 CNS
[4] = test system: SNB-19 CNS
[5] = test system: U251 CNS
[6] = test system: PC-3 prostate
[7] = test system: SK-MEL-5 melanoma
[8] = test system: UACC-62 melanoma
[9] = test system: LOX IMVI melanoma
[10] = test system: SK-MEL-28 melanoma

Measured: growth

CCOC(=O)/C=C1\S/C(=N\Nc2cc(=O)[nH]c3ccc(OC)cc23)N(c2ccccc2)C1=O
inactive: [1] 93.3% | [2] 108% | [3] 91.1% | [4] 95% | [5] 92.9% | [6] 99.3% | [7] 103% | [8] 100% | [9] 97.3% | [10] 108%

[2H]C([2H])([2H])Oc1ccc(/C=C/C(=O)/C=C(O)/C=C/c2ccc(OC([2H])([2H])[2H])c(OC([2H])([2H])[2H])c2)cc1OC([2H])([2H])[2H]
inactive: [1] 14.3% | [2] 10.7% | [3] 45.7% | [4] 39.2% | [5] 19.5% | [6] 32.6% | [7] 11.6% | [8] 52% | [9] 14.5% | [10] 87.4%

COc1cc(-c2c(-c3ccccc3)c[nH]c2C(=O)NCCCO)c(OC)c2c1OCO2
inactive: [1] 107% | [2] 106% | [3] 92.9% | [4] 97.5% | [5] 104% | [6] 99.1% | [7] 99.1% | [8] 93.7% | [9] 99.5% | [10] 107%

Oc1ccc(C(c2ccc(O)cc2)c2ccc(Cl)cn2)cc1
active: [3] -32.5% | [6] -32.2% | [9] -42.6%
inactive: [1] 23.2% | [2] 47.9% | [4] 71.9% | [5] 97% | [7] 96.5% | [8] 39.3% | [10] 112%

Cc1cc(C(=O)Nc2cc(Nc3ncccc3-c3ncnc4nc[nH]c34)ccc2F)cc(C(C)(C)C#N)c1
active: [8] 3.75% | [9] -9.5%
inactive: [1] 42.7% | [2] 24.1% | [3] 79.5% | [4] 61.8% | [5] 51.1% | [6] 57.8% | [7] 27.1% | [10] 10.9%

CC(C)CCc1nc2ccc(NCc3ccc(OCCN4CCC(C)CC4)cc3)cc2[nH]1
inactive: [1] 67.4% | [2] 40.3% | [3] 90.8% | [4] 88.6% | [5] 71.6% | [6] 61.4% | [7] 84.9% | [8] 82.5% | [9] 59.6% | [10] 75.7%

c1ccc(-c2cn3nc(-c4c[nH]c5ccccc45)sc3n2)cc1
inactive: [1] 56.2% | [2] 86% | [3] 54.1% | [4] 87.6% | [5] 92.4% | [6] 76.8% | [7] 74.2% | [8] 71% | [9] 86% | [10] 86.8%

Nc1ncc(-c2ccc3ncnc(N4CCc5cc(F)c(Cl)cc54)c3c2)cc1C(F)(F)F
inactive: [1] 17.9% | [2] 20.4% | [4] 46.1% | [5] 47.8% | [6] 25.2% | [7] 37.8% | [8] 20.4% | [9] 12.7% | [10] 38.3%
active: [3] -14.3%

CN1CCN(CC(=O)N(C)c2ccc(N=C(c3ccccc3)c3c(O)[nH]c4ccc([N+](=O)[O-])cc34)cc2)CC1
inactive: [1] 56.8% | [2] 22.7% | [3] 74.3% | [4] 89.2% | [5] 73.1% | [6] 47.6% | [7] 53% | [8] 102% | [9] 36.3% | [10] 75.4%

CC(=O)/C(Br)=C/c1ccc(Br)o1
active: [7] -0.755%
inactive: [1] 65.8% | [2] 62.4% | [3] 92.6% | [4] 87.8% | [5] 80.4% | [6] 80.8% | [8] 85.9% | [9] 38.7% | [10] 60.8%

N#C/C(=N\Nc1ccccc1)C(=O)Nc1cc(-c2ccccc2)nn1-c1ccccc1
active: [5] 8.34% | [7] -27.5%
inactive: [1] 13.1% | [2] 31.5% | [3] 68.2% | [4] 14.6% | [6] 10% | [8] 14.2% | [9] 52.9% | [10] 44.9%

O=C1/C(=C/c2cccc(Br)c2)COc2ccc(O)c(O)c21
active: [1] -7.69% | [2] 2.91% | [4] 1.36% | [5] -85.3% | [6] -35.1% | [8] -72.2% | [9] -90.8% | [10] -17.2%
inactive: [3] 15.1% | [7] 23.3%

COc1cc2c(c(OC)c1OC)C(=O)CC(c1cccc(C(=O)Nc3ccc(Br)cc3)c1)O2 (stereo not given)
active: [6] 5.38%
inactive: [1] 57.9% | [2] 75% | [3] 51.1% | [4] 80.2% | [5] 83.4% | [7] 22.3% | [8] 40.9% | [9] 57.9% | [10] 74.5%

COc1ccc(Cn2cc(C(=O)N=Nc3c(O)[nH]c4ccc(Br)cc34)nn2)cc1
inactive: [1] 105% | [2] 88.5% | [3] 112% | [4] 97.3% | [5] 105% | [6] 99.8% | [7] 98.3% | [8] 97.2% | [9] 107% | [10] 115%

COc1ccc(C(=O)/C=C/Nc2cc(-c3ccccc3)nn2-c2ccccc2)cc1
inactive: [1] 88.1% | [2] 99.4% | [3] 94% | [4] 92% | [5] 93.2% | [6] 86.8% | [7] 93% | [8] 72.2% | [9] 92.9% | [10] 99.5%

O=C1c2ccccc2C(=O)c2cc(Cn3c[n+](Cc4ccc5ccccc5c4)c4ccccc43)ccc21
active: [8] 4.86%
inactive: [1] 89.8% | [2] 51.5% | [3] 42.3% | [4] 45% | [5] 57.1% | [6] 27.7% | [7] 34.1% | [9] 52% | [10] 45.4%

O=C(Nc1ccc(Oc2cccc(F)c2)c(Cl)c1)c1cnccn1
inactive: [1] 31.2% | [4] 40.4% | [5] 25.7% | [6] 16.7% | [8] 33.5% | [9] 43.9% | [10] 60.6%
active: [2] 9.13% | [3] 0.855% | [7] 9.61%

O=C(O)c1cc2ccccc2s1
inactive: [1] 106% | [2] 110% | [3] 97.9% | [4] 111% | [5] 95.9% | [6] 96.4% | [7] 104% | [8] 107% | [9] 99.6% | [10] 117%

CCOC(=O)CCC(=O)P(=O)(O)O
inactive: [1] 108% | [2] 95.9% | [3] 146% | [4] 92.6% | [5] 102% | [6] 62.8% | [7] 104% | [8] 96.6% | [9] 104% | [10] 93.6%

Cc1[nH]c(C(=O)Nc2ccc(C(N)=O)cc2OC(C)C)c(Cl)c1Cl
inactive: [1] 96.1% | [2] 111% | [3] 93.3% | [4] 99% | [5] 98.2% | [6] 99.3% | [7] 99.3% | [8] 106% | [9] 96.1% | [10] 106%

O=C(NS(=O)(=O)c1ccccc1)n1cc(-c2ccncc2)c(-c2cc(O)cc(Cl)c2)n1
inactive: [1] 95.9% | [2] 98.4% | [3] 82.6% | [4] 115% | [5] 104% | [6] 95% | [7] 98.9% | [8] 39.3% | [9] 92.8% | [10] 67.6%

Clc1ccc(C2=Nn3c(nnc3-c3cc(Cl)cc(Cl)c3Cl)SC2)cc1
inactive: [1] 32.3% | [3] 31.7% | [4] 32.8% | [5] 20.9% | [6] 20.2% | [8] 31.9% | [9] 39.8% | [10] 62.1%
active: [2] 6.41% | [7] 0.698%

Cc1ccc(OCCOCCOCCOCCOc2ccc(C)n(O)c2=S)c(=S)n1O
inactive: [1] 28.5% | [2] 23.9% | [3] 33.1% | [4] 15.3% | [6] 32.7% | [10] 31%
active: [5] 9.43% | [7] -15.8% | [8] -0.19% | [9] 4.26%

O=C(Nc1cccc(Cn2c(=O)[nH]c3ccc(Oc4ncccn4)cc3c2=O)c1)c1cccc(Cl)c1
inactive: [1] 61.3% | [2] 54.8% | [3] 82.2% | [4] 65.3% | [5] 61.9% | [6] 50.3% | [7] 11.4% | [8] 52.1% | [9] 71.4% | [10] 78.8%

Cn1nc(-c2ccc(Cl)cc2)nc2c(=O)n(C)c(=O)nc1-2
inactive: [6] 16.6%
active: [1] -67.5% | [2] -77.3% | [3] -100% | [4] -84.5% | [5] -82.6% | [7] -98.5% | [8] -55.2% | [9] -58.6% | [10] -64.4%

CCCCN(CCC#N)C(N)=O
inactive: [1] 101% | [2] 114% | [3] 105% | [4] 98.9% | [5] 107% | [6] 91.2% | [7] 99.5% | [8] 95.4% | [9] 105% | [10] 102%

C[C@H]1c2ccccc2CN1CCCOc1cc2c(cc1OCC1CC1)C1(CCCC1)C(N)=N2
inactive: [3] 74.9% | [4] 83.9% | [5] 48.7% | [6] 44.6% | [8] 57.4%
active: [1] 2.62% | [2] 2.94% | [7] -84.6% | [9] -70.2% | [10] -61%
